The record followed here is PubChem BioAssay (Tox21).

Results filed as inconclusive are left out. A call without a number means that no potency is given here. Active and inactive are the calls of the source. Calls follow the shape of the dose curve; as a rule, active = well fitted cell-killing curve with a large enough effect in the repeat runs; inconclusive = weak or mixed curves, or effect the other way; inactive = flat fitted curve, though single readings scatter.
Potency is read from the fitted curve at half-maximal effect.

This test can be described thus: cAMP Responsive Elements (CRE) small molecule antagonists, cell-based qHTS assay: qHTS cell viability counter screen (AID 2060913). Also: nearly all actives have a fitted effect of over 40% in size. Particulars: CRE-bla HEK293T viability, CellTiter-Glo luminescence, 5 h; series mostly up to 92.4 µM. In outline:
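CRE-bla HEK293T cells (2,000/well, 18 h) given compound plus NKH477 0.25 uM final for 3 h at 37C; viability counter-screen by CellTiter-Glo luminescence in same wells after 30 min.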
For the compound `Brc1ccccn1`, the Potency result was “inactive”. The result for `N=C(N)c1ccc2cc(OC(=O)c3ccc(N=C(N)N)cc3)ccc2c1` reads “inactive”. As to `CCCCCCOC(=O)NC(=N)c1ccc(NCc2nc3cc(C(=O)N(CCC(=O)OCC)c4ccccn4)ccc3n2C)cc1`, the Potency is 26.6 µM (active). Under `Brc1nc2ccccc2s1` stands “inactive”; under `CCOc1ccc(N)c([N+](=O)[O-])c1`, “inactive”; under `Cc1nc2n(c(=O)c1CCN1CCC(C(=O)c3ccc(F)cc3)CC1)CCS2`, “inactive”.

With `C[C@@H]1CCN(C(=O)[C@H](CCCN=C(N)N)NS(=O)(=O)c2cccc3c2NC[C@H](C)C3)[C@@H](C(=O)O)C1`, the Potency entry is “inactive”. On to `Cc1cccc(OCC(O)CNC(C)(C)C)c1C` (centres undefined), for which the Potency entry is “inactive”. The result for `CNCCO` reads “inactive”; that for `c1ccc([C@H]2CN3CCSC3=N2)cc1`, “inactive”; that for `CCS(=O)(=O)c1ccc(OC)c(C(=O)OC)c1`, “inactive”. Under `SCCOCCOCCS` stands “inactive”; under `C/C=C/C=C/C=O`, “inactive”; under `NCc1cccc(C2CCN(C(=O)c3ccc(C#Cc4ccccc4F)o3)CC2)c1`, 68.6 µM (active). The result for `COS(C)(=O)=O` reads “inactive”; that for `CC(C)(C)NC[C@H](O)COc1cccc2c1CCCC2=O`, “inactive”.

Take `O=C(/C=C/c1ccccc1)OC/C=C/c1ccccc1`: the Potency result is “inactive”. Under `COc1cc2c(c(OC)c1OC)-c1ccc(OC)c(=O)cc1[C@@H](NC(C)=O)CC2` stands “inactive”; under `CC(C)C(=O)Nc1ccc([N+](=O)[O-])c(C(F)(F)F)c1`, “inactive”; under `CC(C(=O)O)c1ccc(CC2CCCC2=O)cc1` (centres undefined), “inactive”. The result for `C#CCN(C)Cc1ccccc1` reads “inactive”; that for `O=c1[nH]cccc1O`, “inactive”; that for `N=C(N)c1ccccc1`, “inactive”. The result for `C=COCCOCCOC=C` reads “inactive”. On to `CC(C)(c1cc(Br)c(OCCO)c(Br)c1)c1cc(Br)c(OCCO)c(Br)c1`, for which the Potency result is “inactive”.

Consider `CC1CCCCN1CCCOC(=O)c1ccc(OC2CCCCC2)cc1` (centres undefined), for which the Potency result was “inactive”. Under `NNc1nnc(NN)c2ccccc12` stands “inactive”. The result for `CN(CCOc1ccc(NS(C)(=O)=O)cc1)CCc1ccc(NS(C)(=O)=O)cc1` reads “inactive”; that for `CCCCc1nc2cccnc2n1Cc1ccc(-c2ccccc2-c2nnn[nH]2)cc1`, “inactive”. The result for `CCCCCCCCCCCCCCNCCO` reads “inactive”; that for `C=CC(=O)OCC1CC2CC1C1CCC(COC(=O)C=C)C21` (centres undefined), “inactive”. For the compound `COC(=O)CCc1ccc(OCC(O)CNC(C)C)cc1` (centres undefined), the Potency entry is “inactive”. For the compound `O=C(O)CNC(=O)c1ccc(CO)o1`, the Potency result is “inactive”.

Take `O=C(Nc1ccc(S(=O)(=O)N2CCOCC2)cc1)c1cc(Cl)ccc1NS(=O)(=O)c1ccc(Cl)s1`: the Potency result is “inactive”. Under `CC(C)=CCC/C(C)=C\C#N` stands “inactive”; under `O=C(O)c1cc(Cl)cc([N+](=O)[O-])c1Cl`, “inactive”; under `CCOCN(C(=O)CS(=O)(=O)O)c1c(C)cccc1CC`, “inactive”. The result for `CNc1c2c(nn1C)CCCC2` reads “inactive”; that for `CC(C)C(=O)c1c(C(C)C)nn2ccccc12`, “inactive”.
